According to PubChem BioAssay (NCI):
This is part of a sample that, as a whole, favours compounds with a hit. Of some 83,000 tested, about 20% had one in any assay.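 Treatment: one concentration, 48 hours, 96-well format. Scoring: percent growth, with anything below 10 considered active.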 Active and inactive are the calls of the source.

How the values were obtained:
Assay in all cases: NCI-60 one-dose screen, 48 h (100 = growth as untreated, 0 = no growth, -100 = all killed)
Conditions in all cases: 10 µM unless noted
NCI-H23 lung = tested on: NCI-H23 lung
NCI-H226 lung = tested on: NCI-H226 lung
NCI-H322M lung = tested on: NCI-H322M lung
HOP-62 NSCLC = tested on: HOP-62 NSCLC
NCI-H460 lung = tested on: NCI-H460 lung
A549/ATCC NSCLC = tested on: A549/ATCC NSCLC
786-0 renal = tested on: 786-0 renal
COLO 205 colon = tested on: COLO 205 colon

Measured: growth

CCOC(=O)c1csc(-c2ccc(COC(=O)c3ccccc3)o2)n1
inactive: NCI-H23 lung 108% | NCI-H226 lung 104% | NCI-H322M lung 93.2% | HOP-62 NSCLC 99.5% | NCI-H460 lung 109% | A549/ATCC NSCLC 99.7% | 786-0 renal 102% | COLO 205 colon 114%

CC(=O)/C(=C\c1c(-c2ccccc2)[nH]c2ccccc12)S(=O)(=O)c1ccccc1
inactive: NCI-H226 lung 23.2% | NCI-H322M lung 43.1% | A549/ATCC NSCLC 19.6% | COLO 205 colon 12%
active: NCI-H23 lung -19.8% | HOP-62 NSCLC 6.39% | NCI-H460 lung 2.86% | 786-0 renal 9.85%

NCCCOc1cc(Cl)ccc1NC(=O)c1cc2ccccc2cc1OCCCN
active: NCI-H23 lung -62.3% | NCI-H226 lung -28.9% | NCI-H322M lung -1.29% | HOP-62 NSCLC -94.3% | NCI-H460 lung -91% | A549/ATCC NSCLC -93.6% | 786-0 renal -89.2% | COLO 205 colon -88%

O=C(Nc1ccc(-n2cc(-c3ccncc3)c(-c3ccc(Cl)c(O)c3)n2)cc1)c1ccc(Cl)c(Cl)c1
active: HOP-62 NSCLC 6.9% | NCI-H460 lung 8.3% | 786-0 renal -63.5%
inactive: NCI-H23 lung 45.7% | NCI-H226 lung 107% | NCI-H322M lung 97.1% | A549/ATCC NSCLC 43.6% | COLO 205 colon 51.9%

CCCCCCCCCCCCCCCCNC(=S)N/N=C/c1ccc(O)cc1O
inactive: NCI-H23 lung 77.1% | NCI-H226 lung 76% | NCI-H322M lung 95.2% | HOP-62 NSCLC 83.1% | NCI-H460 lung 37.1% | A549/ATCC NSCLC 55.1% | 786-0 renal 73.3% | COLO 205 colon 98%

BrCCCOc1ccc(Oc2ccc(OCCCBr)cc2)cc1
inactive: NCI-H23 lung 109% | NCI-H226 lung 99.6% | NCI-H322M lung 123% | HOP-62 NSCLC 108% | NCI-H460 lung 105% | A549/ATCC NSCLC 94.7% | 786-0 renal 88.9% | COLO 205 colon 134%

O=P(OCCCl)(OCCCl)C(O)c1ccccc1Cl (stereo not drawn)
inactive: NCI-H23 lung 106% | NCI-H226 lung 100% | NCI-H322M lung 97% | HOP-62 NSCLC 96.2% | NCI-H460 lung 115% | A549/ATCC NSCLC 111% | 786-0 renal 110% | COLO 205 colon 101%

CCCCCCC(C)N(CC(C)(C)O)C(=O)c1ccc([N+](=O)[O-])cc1 (stereo not drawn)
inactive: NCI-H23 lung 99.2% | NCI-H226 lung 95.2% | NCI-H322M lung 91.1% | HOP-62 NSCLC 87.3% | NCI-H460 lung 105% | A549/ATCC NSCLC 104% | 786-0 renal 94.5% | COLO 205 colon 99.6%

Clc1ccc(I)c2ccccc12
inactive: NCI-H23 lung 106% | NCI-H226 lung 103% | NCI-H322M lung 95.3% | HOP-62 NSCLC 103% | NCI-H460 lung 112% | A549/ATCC NSCLC 108% | 786-0 renal 93.4% | COLO 205 colon 110%

C/C=C/C/C=C/[C@H](C)C[C@H](O)[C@@H]1C[C@@H]2O[C@H]2/C=C/[C@H](O)[C@@H](O)/C=C/C[C@H](C)CC(=O)O1
inactive: NCI-H23 lung 83% | NCI-H226 lung 87% | NCI-H322M lung 88.9% | HOP-62 NSCLC 89.6% | NCI-H460 lung 62.8% | A549/ATCC NSCLC 71.8% | 786-0 renal 83.3% | COLO 205 colon 109%

CCCCS(=O)(=O)c1cc(Nc2ccc(O)c3c2C(=O)c2ccccc2C3=O)ccc1C
inactive: NCI-H23 lung 45.7% | NCI-H226 lung 87.8% | NCI-H322M lung 27.6% | HOP-62 NSCLC 72.5% | NCI-H460 lung 14.9% | A549/ATCC NSCLC 28.3% | 786-0 renal 87.1% | COLO 205 colon 70.7%

O=C(CCC(=O)N(CCO)CCO)N(CCO)CCO
inactive: NCI-H23 lung 108% | NCI-H226 lung 105% | NCI-H322M lung 96% | HOP-62 NSCLC 102% | NCI-H460 lung 116% | A549/ATCC NSCLC 105% | 786-0 renal 96.4% | COLO 205 colon 98.4%

COC(=O)[C@@H]1[C@H](O)[C@H](C)[C@H](O)[C@H](C)/C=C\C=C(C)C(=O)Nc2c(C)c(OC(C)=O)c3c(c2O)C(=O)C(C)=C2OCOC(=C23)C(C)=C[C@@](C)(O)[C@H](O)[C@@H](C)[C@H]1OC(C)=O
active: HOP-62 NSCLC -100%
inactive: NCI-H23 lung 109% | NCI-H226 lung 104% | NCI-H322M lung 121% | NCI-H460 lung 110% | A549/ATCC NSCLC 98.6% | 786-0 renal 111% | COLO 205 colon 116%

[N-]=[N+]=Nc1ncc(-c2ccc(C(F)(F)F)cc2)c(NC2CCCCCC2)n1
inactive: NCI-H23 lung 38% [100 µM] | NCI-H226 lung 60.3% [100 µM] | NCI-H322M lung 47.6% [100 µM] | HOP-62 NSCLC 69.9% [100 µM] | NCI-H460 lung 18.4% [100 µM] | A549/ATCC NSCLC 23.6% [100 µM] | 786-0 renal 38.1% [100 µM] | COLO 205 colon 36.3% [100 µM]

Cc1c(C(N)=O)sc2c1c(=O)n(Cc1ccccc1)c1nnc(S(C)(=O)=O)n21
inactive: NCI-H23 lung 97.1% | NCI-H226 lung 96.2% | NCI-H322M lung 107% | HOP-62 NSCLC 78.8% | NCI-H460 lung 91.3% | A549/ATCC NSCLC 102% | 786-0 renal 108% | COLO 205 colon 93.8%

CCn1cnc(C[C@H](NC(=O)[C@@H](NC(=O)Nc2cc(C(F)(F)F)cc(C(F)(F)F)c2)C(C)(C)C)C(=O)OC)c1
active: NCI-H23 lung -84.2% [100 µM] | NCI-H226 lung -49.5% [100 µM] | NCI-H322M lung -96.3% [100 µM] | HOP-62 NSCLC -95.5% [100 µM] | NCI-H460 lung -57.2% [100 µM] | A549/ATCC NSCLC -80.1% [100 µM] | 786-0 renal -83.9% [100 µM] | COLO 205 colon -80% [100 µM]

O=C(O)COc1ccc([N+](=O)[O-])cc1Cl
inactive: NCI-H23 lung 108% | NCI-H226 lung 108% | NCI-H322M lung 99.8% | HOP-62 NSCLC 90.5% | NCI-H460 lung 108% | A549/ATCC NSCLC 100% | 786-0 renal 98.7% | COLO 205 colon 110%

O=c1c2c(c3ccccc3n1-c1ccccc1)NC(=S)NC2c1ccc(Cl)cc1 (stereo not drawn)
active: NCI-H460 lung 2.25%
inactive: NCI-H23 lung 26.7% | NCI-H226 lung 65% | NCI-H322M lung 45.1% | HOP-62 NSCLC 29.3% | A549/ATCC NSCLC 31.7% | 786-0 renal 18.6% | COLO 205 colon 67.2%

CC1CCCCC[N+]12CCCC2 (stereo not drawn)
inactive: NCI-H23 lung 111% | NCI-H226 lung 93.6% | NCI-H322M lung 96.4% | HOP-62 NSCLC 103% | NCI-H460 lung 113% | A549/ATCC NSCLC 103% | 786-0 renal 96.8% | COLO 205 colon 108%

CCCCCCCCCCCCOC(=N)N(C)C
inactive: NCI-H23 lung 107% | NCI-H226 lung 96.2% | NCI-H322M lung 95% | HOP-62 NSCLC 97% | NCI-H460 lung 99.8% | A549/ATCC NSCLC 91.7% | 786-0 renal 96.8% | COLO 205 colon 100%

COc1cc(-c2nn(-c3ccc(NC(=O)Nc4ccc(Cl)c(C(F)(F)F)c4)cc3)cc2-c2ccncc2)ccc1Cl
inactive: NCI-H226 lung 17.9% | NCI-H322M lung 39% | A549/ATCC NSCLC 11.9%
active: NCI-H23 lung 2.97% | HOP-62 NSCLC 8.98% | NCI-H460 lung -51.7% | 786-0 renal -52.3% | COLO 205 colon -94%

Cn1c2ccccc2c2ccccc21
inactive: NCI-H23 lung 99% | NCI-H226 lung 103% | NCI-H322M lung 94.9% | HOP-62 NSCLC 90.8% | NCI-H460 lung 110% | A549/ATCC NSCLC 108% | 786-0 renal 105% | COLO 205 colon 104%

CCCCN(CCCC)c1ccc(C(=O)O)cc1
inactive: NCI-H23 lung 98.1% | NCI-H226 lung 99.5% | NCI-H322M lung 98.4% | HOP-62 NSCLC 98% | NCI-H460 lung 104% | 786-0 renal 99.4% | COLO 205 colon 98.8%
